Measurements taken from PubChem BioAssay (NCI).
Several values for one entry are separate records, joined by “and”; a condition that tells them apart may be missing. Equal values may be shown once. The panel holds about 79,000 compounds, 15% with a hit somewhere; the sample as a whole holds those more often. Values without a mark were called inactive. Activity calls are given as the source filed them. Cut-off read from the data, not from the text of the source: active = growth inhibition above about 70%; inactive = the rest. Where a SMILES comes first, the peptide text is derived from it. [ ]: non-standard residue; d: D form. The star is where a group is joined. NMeF = CN[C@@H](Cc1ccccc1)C(=O)O; NMeV = CN[C@H](C(=O)O)C(C)C; Boc = CC(C)(C)OC(=O)*; OBn = c1ccc(CO*)cc1

Tests used:
[1] = NCI Yeast Anticancer Drug Screen. Data for the rad50 strain (AID 155);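 note: 0% = growth of vehicle-only cultures of the same strain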; conditions: S. cerevisiae rad50 strain growth inhibition, active compounds read high; at 50.0 µM unless noted
Procedure, shortened: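 Compounds were tested on a yeast strain with an engineered DNA damage repair alteration; the reported value is growth inhibition normalised to vehicle treatment.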

[2] = NCI Yeast Anticancer Drug Screen. Data for the mec2-1 strain (AID 157); conditions: S. cerevisiae mec2-1 strain, active compounds read high; at 50.0 µM unless noted
Procedure, shortened: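 Vehicle-treated cultures served as reference for growth inhibition of compound-exposed mec2-1 yeast.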

[3] = NCI Yeast Anticancer Drug Screen. Data for the sgs1 mgt1 strain (AID 161);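 note: 0% = growth of cultures given vehicle only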; conditions: S. cerevisiae sgs1 mgt1 strain, active compounds read high; at 50.0 µM unless noted
Procedure, shortened: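 Genetically altered yeast, compound exposure, growth inhibition relative to vehicle.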

[4] = NCI Yeast Anticancer Drug Screen. Data for the cln2 rad14 strain (AID 165);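 note: 0% = growth equal to vehicle treated cultures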; conditions: S. cerevisiae cln2 rad14 strain, active compounds read high; at 50.0 µM unless noted
Procedure, shortened: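 Each compound was tested on cln2 rad14 yeast. Inhibition of growth was calculated against vehicle-exposed controls.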

[5] = NCI Yeast Anticancer Drug Screen. Data for the bub3 strain (AID 167); conditions: S. cerevisiae bub3 mutant strain, active compounds read high; at 50.0 µM unless noted
Procedure, shortened: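 Growth of a checkpoint-deficient yeast mutant is measured after compound exposure. Values represent inhibition relative to vehicle.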

[6] = NCI Yeast Anticancer Drug Screen. Data for the mlh1 rad18 strain (AID 175); conditions: S. cerevisiae mlh1 rad18 strain growth inhibition, active compounds read high; at 50.0 µM unless noted
Procedure, shortened: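 Vehicle-treated cultures served as the reference for growth inhibition in a yeast strain carrying DNA damage repair alterations exposed to each compound.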

| Compound | growth inhibition [1] | growth inhibition [2] | growth inhibition [3] | growth inhibition [4] | growth inhibition [5] | growth inhibition [6] |
| --- | --- | --- | --- | --- | --- | --- |
| CN(C)c1ccc(C(c2ccc(N(C)C)cc2)c2ccc([N+](=O)[O-])cc2)cc1 | -3.75% | -35.7% | -48.3% | 8.3% | 39% | -16.8% |
| COc1cc2ccc3c4ccccc4cnc3c2cc1OC | 8.1% | 5.4% | 0% | 18.2% | 13.7% | 13.2% |
| COc1ccc(/C(C)=N/N=C\c2cc(OC)c(OC)c(OC)c2)cc1 | 6.95% | 3.15% | -10.8% | 14.8% | 83.2% (active) | 8.2% |
| CCOC(=O)c1cc2ccccc2cc1N=N | 8.3% | 16.7% | 15% | -2.7% | 23.2% | 28.8% |
| COC(=O)C(C)(C)C(C)=O | -40% | -47.1% | -37.5% | 7.5% | -26.9% | -30.4% |
| NC(=O)C1CCCN1C(=O)C(N)Cc1ccccc1 (stereo not drawn) (H-Phe-Pro-NH2; configuration not given here) | -26.9% | -44.1% | -21.1% | 5.7% | 4.7% | -9.05% |
| CC(C)[C@@H](C(=O)N1CCC[C@H]1C(=O)OCc1ccccc1)N(C)C(=O)[C@H](C(C)C)N(C)C(=O)[C@H](Cc1ccccc1)N(C)C(=O)[C@H](NC(=O)OC(C)(C)C)C(C)C (Boc-[dV][NMeF][NMeV][NMeV]P-OBn) | -41.9% | -42.1% | -38.2% | -38.1% | -42.6% | -36.3% |
| Cn1cc2c([N+](=O)[O-])cccc2n1 | 5.35% | 3.75% | 14.7% | -4.6% | -0.9% | 13.2% |
| O=C(OC1CCCCCCC1OC(=O)c1ccc([N+](=O)[O-])cc1)c1ccc([N+](=O)[O-])cc1 (stereo not drawn) | 7.05% | 1.85% | 6.4% | 11.8% | -4.8% | 1.7% |
| CC(=O)OCC(O)CS(=O)c1ccc(C)cc1 (stereo not drawn) | -6.25% | 2% | 0.4% | -30.6% | -16.1% | 4.2% |
| COc1ccc(N/C=C/C2=[N+](C)c3ccccc3C2(C)C)c(OC)c1 | 1.85% and -24.3% | -17.2% and -19.6% | -8.5% and -20.9% | 0.45% and -58.4% | -5.55% and -2.4% | 5.5% and -7.05% |
| CC1(C)COC(c2ccc3c(c2)OCO3)N1 (stereo not drawn) | 0.5% | -8.45% | -5.7% | -19.6% | -9.75% | 0.6% |
| O=C1C2C(c3ccccc3)NC(c3ccccc3)C1C(c1ccccc1)NC2c1ccccc1 (stereo not drawn) | -13.4% | -8.5% | -35.6% | -18.1% | -65% | 0.9% |
| CC(N1CCS(=O)(=O)CC1)P(=O)(O)O (stereo not drawn) | 0.3% | 8.3% | 8.8% | -8.5% | 17.8% | 2.3% |
| COc1ccc(C=C(C(=O)O)C(=O)O)cc1 | 30.1% | -11.6% | -8.15% | 17.8% | 22% | 29.6% |
| CCOC(=O)NC(=O)c1cn(CCOCCOC(=O)NCCCCCCNC(=O)OCCOCCn2cc(C(=O)NC(=O)OCC)c(=O)[nH]c2=O)c(=O)[nH]c1=O | 5.05% | 24.2% | 25.6% | 20.1% | -6.9% | 29.6% |
| CN(C(=O)CCC1OCCO1)c1cc(N)ccc1OCc1ccccc1 | 15.3% | -0.7% | -7.2% | 4.8% | 19.9% | -18.6% |
| CC(=O)NC1CCC(CCC2CCCCC2)CC1 (stereo not drawn) | 0.55% | 5.3% | 2.45% | 2.25% | -5.9% | -9.75% |
| NC(=O)c1ccc[n+]([O-])c1 | 15.1% | -0.5% | 6.35% | 6.6% | 2.65% | -1.75% |

| Compound | growth inhibition [1] | growth inhibition [2] | growth inhibition [3] | growth inhibition [4] | growth inhibition [5] | growth inhibition [6] |
| --- | --- | --- | --- | --- | --- | --- |
| OC1CN(c2ccc(Br)cc2)CC(O)CN(c2ccc(Br)cc2)C1 (stereo not drawn) | 98.7% (active) | 99.7% (active) | 99.7% (active) | 99.5% (active) | 99.5% (active) | 99.7% (active) |
| CCCCCCCCCOc1ccc(C=Nc2ccc(C)cc2)cc1 | -4.3% | 7.8% | -2.55% | -18.9% | -10.9% | -4.65% |
| NNC(=O)Cc1ccc(Cl)c2ccccc12 | 5.8% | -17.9% | 3.6% | -75.9% | -5.2% | 8.85% |
| C[C@@]1([N+](=O)[O-])CC2CCC1C2 (stereo partly drawn) | -3.9% | -12.5% | -16.4% | -6.45% | 2.55% | -9.55% |
| CCCCOc1ccc(Nc2cc(Cl)ccc2C(=O)O)cn1 | -29.2% and 48.1% | -14.2% and 23.7% | -25.6% and 44.4% | -12.6% and 37.7% | -36.1% and 35% | -22.6% and 25.1% |
| CC1(c2ccccc2)CC/C(=C/c2ccccc2)C1=O (stereo not drawn) | -5.4% | 10.1% | 25.9% | -43.5% | 33.3% | 18.3% |
| CC(=O)c1ccccc1NC=O | -7.55% | -10.2% | -12.1% | -40.9% | -15.3% | 4.15% |
| O=[N+]([O-])c1ccc(N=Cc2ccc(N(CCF)CCF)cc2)cc1 | 6.9% | 15.9% | 16.1% | -60% | -9.2% | 10.9% |
| COC1(OC)C(C#N)=C(c2ccccc2)C1(OC)OC | -8% | -6.25% | -6.5% | -19.9% | -14% | -6.8% |
| COc1c(OC(C)=O)ccc(/C=C2\N=C(C)OC2=O)c1[N+](=O)[O-] | -8.3% | -4.75% | 5.25% | 16.5% | 11.1% | 9.2% |
| CC1CC1C(N)C1CC1C (stereo not drawn) | 10.3% | 3.15% | -1.95% | 23.9% | 10.8% | 8.3% |
| C=CCC(O)CCCCC (stereo not drawn) | -0.4% | -22.8% | 15.8% | 20.7% | -11.3% | -23.4% |
| CCC(=O)Oc1ccc(C(=O)c2ccc(OC(=O)CC)cc2)cc1 | 5.05% | -24.9% | 13.8% | 11.4% | 8.05% | 4.1% |
| N#C/C(=C\c1ccco1)C1CCC([N+](=O)[O-])CC1 (stereo not drawn) | -5.05% | -1.5% | 4.35% | -101% | 2.85% | -4.85% |
| CCSc1nnc(SCC)c2c1ncn2CC | 19.9% | 5.8% | 26.4% | -39.8% | 7.5% | 9.05% |
| COc1ccc(C(NC(N)=O)c2cc3c(cc2OC(C)=O)OCO3)cc1 (stereo not drawn) | -7.25% | -1.95% | -6.65% | -9.05% | 5.7% | -0.4% |
| CCN(CC)CCNC(=O)c1ccc(I)cc1 | -43.4% | -14.8% | -0.9% | -25.6% | -4.35% | -30.9% |
| CCOC(=N)C1(O)CCCCC1 | -9.05% | -6.75% | -13.4% | -5.1% | -3.8% | 23.6% |
| CCOC(=O)C(SC(S(=O)(=O)c1ccccc1)S(=O)(=O)c1ccccc1)C(=O)OCC | 33.3% | -1.75% | 21.2% | 21.6% | -2.05% | 25.6% |
